Compound activity: PubChem BioAssay, National Center for Advancing Translational Sciences (NCATS)
HT1080NT lethal = kills 2HG-producing HT-1080-NT fibrosarcoma cells; HT-1080-NT fibrosarcoma viability, CellTiter-Glo ATP luminescence, 48 h; AID 686970; Potency, µM (doses to about 46.1 µM), most hits filed as cytotoxic; 360,000 tested, 1.6% active;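 note: NT is the 2HG producing partner of a matched IDH1 knockdown line; nearly all actives have a fitted effect of over 55% in size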
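A 48-hour cytotoxicity screen used HT-1080-NT cells plated 2 hours before compound delivery. ATP-based CellTiter-Glo luminescence measured viability, normalized to DMSO and no-cell controls.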
TGFb inhibitor = blocks TGF-b signaling. 410,000 tested, 1.2% active. HepG2 CAGA-GFP TGF-b/SMAD3 reporter, GFP fluorescence, 18 h; TGF-beta stimulated, 500 pg/mL final. Potency, µM (titrated, usually from 46.1 µM), usual class: inhibitors; note: nearly all actives have a fitted effect of over 65% in size
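Smad-responsive CAGA-GFP expression was quantified in HEPG2 cells exposed to compounds and 500 pg/mL final TGF-beta for 18 h at 37 degrees C; unstimulated wells defined full inhibition.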
HT1080 IDH1KD tx = toxicity to HT-1080 IDH1 knockdown cells (counter line); HT-1080 IDH1 knockdown viability, ATP luminescence, 48 h; Potency, µM (highest dose often 46.1 µM), actives largely listed as cytotoxic; 360,000 tested, 2% active; AID 686971
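In this qHTS, HT-1080 cells depleted of IDH1 are exposed for 48 h at 37 °C to compound titrations. Toxicity is scored from CellTiter-Glo luminescence, with DMSO as full viability and medium alone as none.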
HepG2 tox = HepG2 cytotoxicity, counter-screen for TGF-b inhibitors; Potency, µM (highest dose often 46.1 µM), hits mostly cytotoxic; 410,000 tested, 0.76% active; AID 588856; HepG2 CAGA-GFP viability, ATP luminescence, 18 h
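CellTiter-Glo luminescence gave cytotoxicity after 18 hours at 37 degrees C. The cells were HepG2 CAGA-GFP in 1% FBS DMEM, stimulated with 500 pg/mL TGF-beta after compound addition. %Activity was normalised to no-cell wells (complete cell-killing) and DMSO (no toxicity), and curves were fitted and classified.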
IL1B secr inh = inhibitors of inflammasome signaling (IL-1 beta secretion) | AID 743279 | THP-1 LPS/ATP IL-1B secretion, AlphaLISA, 16 h; stronger effect = lower value | 360,000 tested, 4.7% active | activity change, % at 57.5 µM; in the data active = activity change below about -50%; inconclusive = mostly about -30% to -49%
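Secreted IL-1B measured by AlphaLISA bead assay after 16 h compound exposure of THP-1 cells; compounds (final up to 57.5 uM) added 1 h before LPS (250 ng/mL) and ATP (1.25 mM) stimulation; lower signal means less secretion.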
Giardia kill = Giardia lamblia killing | activity change, % at 7.66 µM, hits read low | 340,000 tested, 0.15% active | Giardia lamblia trophozoite viability | AID 540267; in the data active = activity change below about -80%; inconclusive = between about -30% and that limit;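 note: parasites exposed to compound for two days anaerobically before the ATP read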
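Viability, read as ATP luminescence: trophozoites at 100 cells/well, compound added, 48 hrs anaerobic at 37 deg C, then 15-30 min room-temperature development before reading.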
A number is an active result; n = inactive; u = inconclusive; x = not tested or not shown. Compounds with a hit are over-represented: about 6.5% of the library has one in this group of screens. Unless noted, calls come from the whole dose curve; as a rule, active = well fitted curve in the direction sought with a large enough effect; inconclusive = small, poorly fitted or top-dose-only effect, or another doubt; inactive = no such curve, though single readings can be large; an effect the other way counts as inactive or inconclusive.

SMILES | HT1080NT lethal | TGFb inhibitor | HT1080 IDH1KD tx | HepG2 tox | IL1B secr inh | Giardia kill
CCCC(=O)Nc1ccc(C(=O)n2nnc3ccccc32)cc1 | n | n | n | n | n | n
O=[N+]([O-])c1ccc(Sc2ncccn2)c([N+](=O)[O-])c1 | 29µM | u | 13µM | 20µM | x | n
Cc1ccc(C(C2=C(O)CC(C)(C)CC2=O)C2C(=O)CC(C)(C)CC2=O)s1 (configuration not stated) | u | n | n | n | n | n
O=S(=O)(Nc1nc2ccccc2nc1Nc1cccc(S(=O)(=O)N2CCCCC2)c1)c1ccccc1 | 6.5µM | n | u | n | n | n
CN(C)c1nc(SCC(=O)Nc2ccc(Cl)c(Cl)c2)nc(N2CCOCC2)n1 | n | n | n | n | n | n
Cc1cc(/C=C2\SC(N)=NC2=O)c(C)n1-c1ccc(F)cc1 | n | n | n | 12.6µM | n | n
O=C1Nc2ccc([N+](=O)[O-])cc2OC1CCN1CCN(Cc2ccc3c(c2)OCO3)CC1 (configuration not stated) | n | n | n | n | -50.6 | n
CCCC[n+]1ccc(-c2nc3ccc([N+](=O)[O-])cc3[nH]2)cc1 | n | n | n | n | n | n
CC(C)(C)SCCNC(=O)CN1C(=O)c2ccccc2S1(=O)=O | n | n | n | n | n | n
CN(C)C(=S)SCCn1c(N)nc(N(C)C)nc1=O | n | n | n | n | n | n
CCOCCn1c(N2CCCC2)nc2c1c(=O)n(C)c(=O)n2C | n | n | n | n | n | n
O=C(NCCCN1CCOCC1)c1cc2c(=O)[nH]c3ccccc3c2s1 | n | n | n | n | -50.5 | n
Cc1cccc(C)c1NC(=O)C(c1ccc(C(F)(F)F)cc1)n1c(=O)c(-c2cc3ccccc3[nH]2)nc2ccccc21 (configuration not stated) | u | x | 21µM | x | n | x
Cc1cccc(C)c1NC(=O)Cn1c(=O)n(Cc2ccc(C(=O)NCc3ccco3)cc2)c(=O)c2sccc21 | x | u | x | n | x | x
Cc1c(Nc2cc(Cl)c3nonc3c2[N+](=O)[O-])c(=O)n(-c2ccccc2)n1C | 3.7µM | u | u | n | -105 | n
CCC(c1nnnn1Cc1ccc(OC)cc1)N1CCN(c2ccc(OC)cc2)CC1 (configuration not stated) | n | n | n | n | n | n
CCc1ccc2oc(-c3ccc(NC(=O)c4cc(OC)c(OC)c(OC)c4)cc3)nc2c1 | x | n | x | n | x | x
CC(CC(=O)Nc1ccc(Cl)c(S(=O)(=O)N2CCOCC2)c1)c1ccccc1 (configuration not stated) | 18µM | u | n | n | n | n
O=C(COC(=O)/C=C/c1ccc(F)cc1)NC1CCCCCC1 | n | n | n | n | n | n
CC(C)CC(=O)C1CCCN(C(=O)c2ccc3oc(Cc4ccccc4)nc3c2)C1 (configuration not stated) | n | n | n | n | -52 | n
CCC(c1nnnn1Cc1ccco1)N1CCN(c2cc(Cl)ccc2C)CC1 (configuration not stated) | n | n | n | n | -60 | n
NCCCC[C@H]1CN=C(N)N1CCc1cccc2ccccc12 | n | n | n | n | n | n
Cc1ccc(OCC(=O)Oc2c(C)cccc2C)cc1 | n | n | n | n | n | n
